Experimental data published in PubChem BioAssay (NCATS).
Results filed as inconclusive are left out. Unmarked numbers belong to inactive results. The source made the active and inactive calls. Calls follow the shape of the dose curve; as a rule, active = well fitted cell-killing curve with a large enough effect; inconclusive = small, poorly fitted or top-dose-only effect; inactive = flat fitted curve, though single readings scatter.

test: Cellular viability qHTS for adrenocortical cancer (ACC) cell line NCI-H295R (AID 1963990); conditions: CellTiter-Glo ATP luminescence, 48 h; series mostly up to 46.1 µM; activity change, negative = viability loss: at the top concentration; also: nearly all actives have a fitted effect of over 60% in size;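 as to activity change, negative = viability loss: 0% = DMSO only wells and -100% = full killing with cytotoxic reference compound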
In short: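 Readout: CellTiter-Glo luminescence, 20 min RT. Exposure: 48 h, 37C/5% CO2. Cells: NCI-H295R, ITS-DMEM serum-free. Range: up to 46 uM. Analysis: 4PL fit, IC50 plus efficacy.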
Potency is read from the fitted curve at half-maximal effect.

Going from `OC[C@H]1O[C@@H](n2cnc3c2NC=NC[C@H]3O)C[C@@H]1O` to `CC(=O)Nc1ccn(C2COC(COC(=O)c3ccccc3)O2)c(=O)n1` (centres undefined), the “activity change, negative = viability loss” value falls from 0.245% to -24.3%.

Compared with `CC(=O)N[C@@H](CCC(=O)O)C(=O)O`, `C=Cc1c(C)c2cc3[nH]c(cc4nc(cc5nc(cc1[nH]2)C(C)=C5CCC(=O)O)C(CCC(=O)O)=C4C)c(C)c3C=C` is lower in “activity change, negative = viability loss” value: 1.14% for the first, -20.3% for the second.

First: O=C(O)C1CCC1
Second: COc1cc(S(N)(=O)=O)cc(C(=O)O)c1OC
The “activity change, negative = viability loss” value of the first is lower: -25.2% for the first, 7.04% for the second.

Going from `CC1=NS(=O)(=O)c2cc(Cl)ccc2N1` to `CN(C)[C@@H]1C(=O)C(C(N)=O)=C(O)[C@@]2(O)C(=O)C3=C(O)c4c(O)cccc4C[C@H]3C[C@@H]12`, the “activity change, negative = viability loss” value rises from -13.8% to -1.66%.

In the case of `C=CC(=O)Nc1cccc(Nc2nc(Nc3ccc(N4CCN(C(C)=O)CC4)cc3OC)ncc2C(F)(F)F)c1`, the Potency is reported as 3.55 µM (active).
